This is an account of results in PubChem BioAssay AID1259313 (Sanford-Burnham Center for Chemical Genomics, 2017).

Screen size: about 340,000 compounds; about 8,500 (2.5%) were called active.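 How the source made its calls: active means melting temperature shift of at least 10% of the positive control shift, at one fixed dose; inactive means the rest.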 The entries come from a sample that favours actives as a whole.

The assay concerns Glutamate receptor ionotropic, NMDA 3A (GRIN3A) ligand-binding domain. The assay is described as follows: NR3A LBD thermal stabilization by compounds – biophysical, differential scanning fluorimetry, uHTS, primary screen (AID 1259313). The following applies: at 25 µM, stronger effect = higher value, 0% = protein alone, 100% = glycine-bound protein.
With `O=C(Cc1ccc(Cl)cc1)c1ccccc1`, the Tm shift relative to glycine control was -0.17% (inactive).

As for `COCc1c(C(=O)N/N=C/C2CC=CCC2)nnn1-c1nonc1N` (stereo not drawn), the Tm shift relative to glycine control is -1.57% (inactive).

For the molecule `Cc1ccc(C(=O)COC(=O)CCN2C(=O)C3C4CCC(C4)C3C2=O)cc1C` (stereo not drawn), the Tm shift relative to glycine control is 1.5% (inactive).

Consider `O=C(CCC(=O)N/N=C/c1ccc(Br)o1)N/N=C/c1ccc(Br)o1`, for which the Tm shift relative to glycine control is -0.2% (inactive).

In the case of `CCOC(=O)c1ccc(NC(=O)c2cccnc2)cc1`, the Tm shift relative to glycine control is 0.68% (inactive).

Regarding `O=C(CSc1ccccc1)Nc1ccc(C(=O)Nc2cccc(O)c2)cc1`, the Tm shift relative to glycine control is 29.4% (active).

As to `CNC(=O)c1nnn(-c2ccccc2)c1C(=O)NC`, the Tm shift relative to glycine control was 4.23% (inactive).

On to `COc1ccc(NC(=O)CN(C)C(=O)/C=C/c2cn(Cc3ccccc3)nc2-c2cccnc2)cc1`, for which the Tm shift relative to glycine control is -0.36% (inactive).

On to `COc1ccc(CNC(=O)CNC(=O)c2sc3ccccc3c2Cl)cc1OC`, for which the Tm shift relative to glycine control is 1.07% (inactive).

On to `COc1ccc(-n2nc(C(=O)NCC(=O)N3CCCCCC3)c3ccccc3c2=O)cc1Cl`, for which the Tm shift relative to glycine control was -2.28% (inactive).

For `O=C(CSc1ncn[nH]1)Nc1nc(-c2cccc([N+](=O)[O-])c2)cs1`, the Tm shift relative to glycine control was -2.42% (inactive).

On to `CC(/C=N/NC(=O)c1cc(-c2ccc3ccccc3c2)n[nH]1)=C\c1ccco1`, for which the Tm shift relative to glycine control was 16.4% (active).

Take `O=C(Nc1ccc(C(=O)O)cc1)/C(=C/c1ccc([N+](=O)[O-])cc1)NC(=O)c1ccccc1`: the Tm shift relative to glycine control was 0.77% (inactive).

For `COc1ccc(C(C(O)C(=O)c2c[nH]c3ccccc23)N2CCN(c3ccccc3)CC2)cc1` (stereo not drawn), the Tm shift relative to glycine control was -1.26% (inactive).

On to `O=C(Nc1c(Br)cc2c(c1Br)Cc1ccccc1-2)C(F)(F)F`, for which the Tm shift relative to glycine control was 11.5% (active).

`O=S(=O)(Nc1n[nH]c(C(F)(F)F)n1)c1ccccc1`: the Tm shift relative to glycine control was -16.9% (inactive).

Regarding `Cc1ccc(S(=O)(=O)N2CCN(CC(=O)N/N=C/c3ccc(Br)s3)CC2)cc1`, the Tm shift relative to glycine control was 0.82% (inactive).

As to `O=C(CN(Cc1ccc(Br)cc1)S(=O)(=O)c1ccccc1)NCc1ccncc1`, the Tm shift relative to glycine control is 0.51% (inactive).

With `COC(=O)c1c(-c2ccsc2)oc2ccc(-c3cc(OC)c(OC)c(OC)c3)cc12`, the Tm shift relative to glycine control was 14.2% (active).

With `CSc1nc2ccc(NC(=O)c3c(F)cccc3F)cc2s1`, the Tm shift relative to glycine control was 3.67% (inactive).

As for `Oc1ccc(-c2nncn2-c2ccccc2)cc1`, the Tm shift relative to glycine control is -3.14% (inactive).

As for `COc1ccc([C@H]2CC(=O)C=C(/C=C/c3ccc(Cl)cc3)C2)cc1`, the Tm shift relative to glycine control was 25.2% (active).

With `CN(Cc1ccc(F)cc1Cl)S(=O)(=O)c1cccs1`, the Tm shift relative to glycine control is 1.26% (inactive).

As to `Cc1cccc(NC(=S)NC23CN4CN(CN(C4)C2)C3)c1`, the Tm shift relative to glycine control was -2.24% (inactive).

`O=C(N/N=C/c1ccc(Cl)c(Cl)c1)c1ccc2nc[nH]c2c1`: the Tm shift relative to glycine control was 27.4% (active).

On to `CCn1c(=S)[nH]c2cc(S(=O)(=O)N3CCOCC3)ccc21`, for which the Tm shift relative to glycine control is 2.56% (inactive).

As to `CCn1c(SCc2cccc(C(=O)O)c2)nnc1-c1ccc(Cl)cc1`, the Tm shift relative to glycine control is -0.55% (inactive).

Turning to `COC(CNC(=O)Cn1ncc2ccsc2c1=O)OC`, the Tm shift relative to glycine control is -0.44% (inactive).

In the case of `Cc1ccccc1NCC(=O)N/N=C\c1ccc([N+](=O)[O-])s1`, the Tm shift relative to glycine control is 11.5% (active).

In the case of `O=C(COC(=O)CCc1c[nH]c(=O)[nH]1)Nc1ccccc1Cl`, the Tm shift relative to glycine control is 1.15% (inactive).

With `O=C(NCCN1C(=O)C2C3C=CC(C3)C2C1=O)Nc1ccccn1` (stereo not drawn), the Tm shift relative to glycine control is -0.55% (inactive).

As for `Nc1nc(C23CC4CC(CC(C4)C2)C3)cs1`, the Tm shift relative to glycine control is -1.42% (inactive).

With `Cc1noc(C)c1S(=O)(=O)NCCc1ccc(S(N)(=O)=O)cc1`, the Tm shift relative to glycine control was 5.94% (inactive).

`O=C1c2ccccc2C(=O)N1CC1c2ccccc2CCN1S(=O)(=O)c1ccccc1` (stereo not drawn): the Tm shift relative to glycine control is -1.14% (inactive).

In the case of `COc1ccc(NC(=O)c2cc(-c3ccc(C)o3)nc3ccccc23)cc1`, the Tm shift relative to glycine control is 3.74% (inactive).

Turning to `Cc1ccc(-c2nn(-c3ccccc3)cc2C(=O)NC2CCC(O)CC2)cc1` (stereo not drawn), the Tm shift relative to glycine control is -1.68% (inactive).

As to `COc1ccccc1NC(=O)CN(c1ccccc1OC)S(=O)(=O)c1ccccc1`, the Tm shift relative to glycine control is 0.31% (inactive).

Consider `CCCCNC(=O)CSc1nc2ccc(NC(=O)CSc3nnc(COc4ccccc4C)n3C)cc2s1`, for which the Tm shift relative to glycine control was -6% (inactive).

Consider `COC(=O)c1ccc(Nc2ncnc3sccc23)cc1`, for which the Tm shift relative to glycine control was 13% (active).

As to `COc1ccc2c(c1)OC(O)(C(F)(F)C(F)F)CC2=O` (stereo not drawn), the Tm shift relative to glycine control is -0.91% (inactive).

Turning to `C/C(=N\N)c1c(-c2ccccc2)c2cc(Br)ccc2[nH]c1=O`, the Tm shift relative to glycine control is -2.09% (inactive).

In the case of `NC(=O)c1c(Nc2nc3c(F)cccc3s2)sc2c1CCCC2`, the Tm shift relative to glycine control was 10.8% (active).

Turning to `COc1cc(/C=N/O)cc(Br)c1OS(=O)(=O)c1ccc(C)cc1`, the Tm shift relative to glycine control was -0.94% (inactive).

In the case of `Nc1cccc(-c2cc(-c3ccccc3)nc(-c3cccc(N)c3)n2)c1`, the Tm shift relative to glycine control was 42.8% (active).

With `CC1=CC=CC2=N/C(=N\S(=O)(=O)c3ccc(F)cc3F)c3ccccc3CN12`, the Tm shift relative to glycine control was -0.65% (inactive).

As for `COC(=O)Cn1c(=NC(=O)c2cc(OC)c(OC)c(OC)c2)sc2cc(OC)ccc21`, the Tm shift relative to glycine control was 4.34% (inactive).

As for `CCCc1c(C(=O)N/N=C(\C)CCc2ccc(OC)cc2)nnn1-c1nonc1N`, the Tm shift relative to glycine control is 0.47% (inactive).

Take `Cc1onc(-c2ccccc2Cl)c1C(=O)OCC(=O)c1ccccc1`: the Tm shift relative to glycine control was -1.07% (inactive).

Turning to `C/C(CC(=O)NC(C)(C)C)=N\NC(=O)c1ccco1`, the Tm shift relative to glycine control was -2.4% (inactive).

`CN(c1ccccc1)S(=O)(=O)c1ccc(C(=O)NCCc2ccccc2)cc1`: the Tm shift relative to glycine control was -0.95% (inactive).

Take `Cc1c(Br)ccc(NC(=O)COc2ccccc2C(N)=O)c1C`: the Tm shift relative to glycine control was -0.92% (inactive).

Consider `COc1ccccc1C(=O)NC(CCSC)C(=O)N1CCN(C/C=C/c2ccccc2)CC1` (stereo not drawn), for which the Tm shift relative to glycine control was 2.33% (inactive).

Consider `CCOC(=O)C1=C(CC)Nc2ccccc2N=C1NC(=O)c1cccc(S(=O)(=O)N2CCCC2)c1`, for which the Tm shift relative to glycine control was 0% (inactive).

On to `O=C(CSc1nc2ccccc2c(=O)[nH]1)Nc1nc(-c2ccc(Br)cc2)cs1`, for which the Tm shift relative to glycine control was 36.1% (active).

On to `CC(C)CCNC(=O)CN(C(=O)Cn1nnc(-c2ccc(F)cc2)n1)C1CCCC1`, for which the Tm shift relative to glycine control was -0.75% (inactive).

With `Cc1ccc(S(=O)(=O)N(C)c2nc3ccccc3n3c(C(C)C)nnc23)cc1`, the Tm shift relative to glycine control was 1.79% (inactive).

As for `Cc1ccc(S(=O)(=O)N2CCN(CC(=O)N/N=C/c3cc([N+](=O)[O-])ccc3Cl)CC2)cc1`, the Tm shift relative to glycine control was 19.9% (active).

With `NC(=O)C1(Nc2ccc(-c3ccccc3)cc2)CCCC1`, the Tm shift relative to glycine control is 2.37% (inactive).

As to `COc1cccc(N(Cc2nnc3n2CCCCC3)C(=O)Nc2ccccc2F)c1`, the Tm shift relative to glycine control is 0.08% (inactive).

Take `COc1ccc(/C=C2/C(=O)N(c3ccccc3)N=C2C)c(OC)c1`: the Tm shift relative to glycine control is -4.6% (inactive).

As for `O=C1C=C(NCCNc2c(F)c(F)c(CO)c(F)c2F)CCC1`, the Tm shift relative to glycine control is -8.05% (inactive).

As to `CC(=O)Nc1ccc(Nc2cc(C)nc(Nc3ccc(NC(C)=O)cc3)n2)cc1`, the Tm shift relative to glycine control was -4.37% (inactive).

Regarding `O=C(Nc1ccccc1)Nc1nc2ccccc2s1`, the Tm shift relative to glycine control is 26.3% (active).

Consider `O=C(NCCc1ccccc1)C(=O)NCC1OCCN1S(=O)(=O)c1cccs1` (stereo not drawn), for which the Tm shift relative to glycine control is 5.49% (inactive).

On to `NS(=O)(=O)c1ccc(NS(=O)(=O)/C=C/c2ccccc2)cc1`, for which the Tm shift relative to glycine control is -15.1% (inactive).

With `Cc1cc(C)c2cc(CN(Cc3cccs3)Cc3nnnn3CC3CCCO3)c(=O)[nH]c2c1` (stereo not drawn), the Tm shift relative to glycine control was -5.51% (inactive).

For `O=C(NC(=O)c1cc(OCC(F)(F)F)ccc1OCC(F)(F)F)Nc1ccccc1`, the Tm shift relative to glycine control was -0.36% (inactive).

Turning to `C/C(=N/NC(=O)C1COc2ccccc2O1)c1ccco1` (stereo not drawn), the Tm shift relative to glycine control was 0.45% (inactive).

`O=C(Cn1cnc2c(OCc3ccccc3)ncnc21)NCc1nc2ccccc2[nH]1`: the Tm shift relative to glycine control was -0.08% (inactive).

With `Cc1ccc(NC(=O)CN2CCC3(O)CCCCC3C2c2ccc3c(c2)OCO3)c(C)c1` (stereo not drawn), the Tm shift relative to glycine control is 1.39% (inactive).

`COc1cc(OC)c(S(=O)(=O)Nc2ccccc2C(=O)O)cc1S(=O)(=O)Nc1ccccc1C(=O)O`: the Tm shift relative to glycine control was 5.12% (inactive).

As for `O=C(NCc1ccccc1Cl)C1CCN(S(=O)(=O)c2cccc3nonc23)CC1`, the Tm shift relative to glycine control is 2.6% (inactive).

In the case of `O=c1oc2ccccc2cc1-c1csc(Nc2ccc(O)cc2)n1`, the Tm shift relative to glycine control was 12.2% (active).

Regarding `O=C(c1cccc(Br)c1)N1CCN(C2=NS(=O)(=O)c3ccccc32)CC1`, the Tm shift relative to glycine control was -0.26% (inactive).

With `CCN(CC)CCCNC(=O)c1cn(C)c2ccc(S(=O)(=O)N(C)C3CCCCC3)cc2c1=O`, the Tm shift relative to glycine control was -1.61% (inactive).

Regarding `Cc1cc(C(=O)N/N=C/c2cc([N+](=O)[O-])cc(C)c2O)n[nH]1`, the Tm shift relative to glycine control is -7.09% (inactive).

In the case of `Fc1cc(F)c2nc(Nc3nc4c(F)cccc4s3)sc2c1`, the Tm shift relative to glycine control was 17.3% (active).

For the molecule `COc1cc(CC(=O)Nc2nc(-c3ccc(F)c(F)c3)cs2)cc(OC)c1OC`, the Tm shift relative to glycine control was -3.34% (inactive).

As to `CC(CNc1ccc([N+](=O)[O-])cc1)NC(=O)c1ccccc1Br` (stereo not drawn), the Tm shift relative to glycine control was 2.55% (inactive).

In the case of `COc1ccc(C(=O)Nc2cc(C)ccc2NC(=O)COc2ccccc2)cc1`, the Tm shift relative to glycine control was -0.91% (inactive).

As for `Cc1ccccc1NC(=O)c1cc(S(=O)(=O)Nc2cccc(C(=O)O)c2)ccc1Cl`, the Tm shift relative to glycine control was 0% (inactive).

On to `O=C(Nc1ccccc1Cl)Nc1cccc2cccnc12`, for which the Tm shift relative to glycine control was 39.4% (active).

Consider `CC(=O)Nc1cccc(-c2csc(Nc3cccc(C)n3)n2)c1`, for which the Tm shift relative to glycine control was 11.8% (active).

`CCOC(=O)CNc1nc2ccccc2n2c(C)nnc12`: the Tm shift relative to glycine control was -9.54% (inactive).

Turning to `Cc1[nH]c2ccccc2c1C(=O)COC(=O)c1c(-c2ccccc2)noc1C`, the Tm shift relative to glycine control is 18.8% (active).

Turning to `O=C(Nc1ccc(NC(=O)c2ccc3c(c2)OCO3)cc1)c1cccc(Cl)c1`, the Tm shift relative to glycine control is 4.36% (inactive).

Turning to `CCC(=O)c1ccc(OCC(=O)Nc2ccc3nc(C)sc3c2)cc1`, the Tm shift relative to glycine control was 0.32% (inactive).

For `Cc1cccc(OCc2nnc(SCn3nnc4ccccc4c3=O)o2)c1`, the Tm shift relative to glycine control was -0.61% (inactive).

On to `O=C(c1ccncc1)N1CCN(S(=O)(=O)c2cccc([N+](=O)[O-])c2)CC1`, for which the Tm shift relative to glycine control was 2.5% (inactive).

With `Cc1nn(C)c(C)c1S(=O)(=O)N1CCc2ccccc21`, the Tm shift relative to glycine control was -0.32% (inactive).

Consider `COc1cc2ccccc2cc1C(=O)N(CCN(C)C)c1nc2c(F)cccc2s1`, for which the Tm shift relative to glycine control is 3.31% (inactive).

As for `O=C1NC(c2ccncc2)Nc2sc3c(c21)CCCC3` (stereo not drawn), the Tm shift relative to glycine control was 0.51% (inactive).

For the molecule `CC1(C)CC(=O)C=C(NCCCN2CCCC2=O)C1`, the Tm shift relative to glycine control was -0.27% (inactive).
